About 79,000 compounds went through this panel and 15% of them were active in at least one assay; those are over-represented in the sample as a whole. Values without a mark were called inactive. Calls of active or inactive are those of the source. Rule as the data show it: active = growth inhibition above about 70%; inactive = the rest.

The nature of one assay: NCI Yeast Anticancer Drug Screen. Data for the mgt1 strain (AID 153). The settings on record: S. cerevisiae mgt1 mutant growth inhibition; at 3.7 µM; active compounds read high. The method, boiled down:
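mgt1 yeast grown with test compound; read-out is growth inhibition versus vehicle-treated cultures.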
Take `COc1ccc(NC(=O)CC2SC(=Nc3ccccc3C)NC2=O)c([N+](=O)[O-])c1` (stereo not drawn): the growth inhibition is 1%.
The same measure, in the same setting: under `COc1cc(O)c2c(c1O)C(=O)c1cc(C)ncc1C2=O` stands 4%; under `CSc1nnc(SC)nn1`, 4%; under `COc1cc(/C=C2\CCC/C(=C\c3ccc(O)c(OC)c3)C2=O)ccc1O`, -1%.
The same measure, in the same setting: to `CN(C)CCNC(=O)c1cccc2cc([N+](=O)[O-])ccc12` belongs 4%.
On the same count and under the same terms, to `CCC(C)(C)c1ccc(Oc2cccc(C(=O)O)c2)cc1` belongs -6%; to `CCCCCCSc1ncnc2[nH]ncc12`, -1%.
For the compound `CC(=O)Nc1ccc(/C=C/[N+](=O)[O-])cc1`, the growth inhibition was -4%.
The same measure, in the same setting: under `CCOC(=O)c1[nH]n(-c2ccccc2)c(=O)c1C=NC(=S)C(N)=S` stands -10%; under `CCCC(O)C1CC(C(C)C)CCC1C` (stereo not drawn), 0%.
As to `O=[n+]1c2ccccc2n([O-])c2cc(Br)ccc21`, the growth inhibition is 5%.
On the same count and under the same terms, under `CN(C)CCNC(=O)c1cccc2c1Oc1c(cccc1[N+](=O)[O-])O2` stands 17%; under `Nc1ncc(-c2ccc(Br)cc2)s1`, -1%; under `Cc1cc2cc3cc(C)c(N)cc3nc2cc1N`, -60%.
On the same count and under the same terms, under `CC12C(=O)OC(=O)C(c3ccccc31)c1ccccc12` stands -9%; under `c1ccc2c(OCC3CO3)cccc2c1` (stereo not drawn), -1%.
With `CCOC(=N)c1ccc(O)c(OC)c1`, the growth inhibition was -1%.
Still for that read-out and setting: under `Nc1cc(N)c(N=Nc2cccc3c(S(=O)(=O)O)cccc23)cc1N=Nc1cc([N+](=O)[O-])ccc1O` stands 8%; under `COC(=O)Oc1cc(Cl)c(Cl)cc1Cl`, 0%.
Same read-out and setting: to `O=C(O)C1CC(c2ccccc2)=NN1c1ccccc1` (stereo not drawn) belongs -56%; to `COc1cc([C@@H]2c3cc4c(cc3[C@@H](Nc3ccc(NC(=O)c5cc([N+](=O)[O-])cn5C)cc3)[C@H]3COC(=O)[C@H]23)OCO4)cc(OC)c1O`, 5%.
The same measure, in the same setting: under `O=C(O)c1ccccc1/C=N/N=C1c2ccccc2-c2ccccc21` stands 0%; under `O=C1CC(=O)c2ccccc21`, 0%; under `Nc1ncnc2c1ncn2C1OC(CO)CC1O` (stereo not drawn), -3%.

Still in this assay, the particulars now being: S. cerevisiae mgt1 mutant growth inhibition; at 11.0 µM; active compounds read high.
Regarding `CS(=O)(=O)SCc1ccc([N+](=O)[O-])cc1`, the growth inhibition is 61%.
Still for that read-out and setting: under `Cc1csc(=S)n1OC(=O)NC1CCCCC1` stands 100% (active); under `CCOc1ccc(NC(=O)C2=C(C)NC(C)=C(C(=O)Nc3ccc(OCC)cc3)C2c2cccc([N+](=O)[O-])c2)cc1`, -3%; under `CC(C)(C)N=C(NO)c1ccccc1`, 2%.
On to `CCCCC/C(=C(\C#N)C(=O)OCC)c1ccccc1`, for which the growth inhibition is -3%.
Still for that read-out and setting: to `O=C(NCCCl)Sc1ccc(Cl)cc1` belongs -2%.
Take `O=C1Nc2ccc(Br)cc2C1=Nc1ccc2c(c1)OCO2`: the growth inhibition was -15%.
With `CCC(C)OC(=O)Nc1ccc(C)c(NC(=O)OC(C)CC)c1` (stereo not drawn), the growth inhibition was -1%.
The same measure, in the same setting: under `O=C(O)c1cc2ccc(Cl)cc2c(O)c1C1=CCCCC1` stands 1%; under `CN(C)Cc1cc(N=Nc2ccc(Cl)cc2)ccc1OC(=O)c1ccccc1`, 5%; under `CN1CCN(C(=O)/C=C/C(=O)c2ccccc2)CC1`, 34%.
Take `CCCC/C=C/C(C)(C(=O)OCC)C(=O)OCC`: the growth inhibition was -4%.
The same measure, in the same setting: to `Cc1nc(-c2cc3cc([N+](=O)[O-])ccc3oc2=O)cs1` belongs 5%.
Still for that read-out and setting: to `Cc1nc2ccccc2nc1NNc1ccccc1` belongs 3%; to `CN(C)[C@@H]1C(=O)C(C(N)=O)=C(O)[C@@]2(O)C(=O)C3=C(O)c4c(O)cccc4C[C@H]3C[C@@H]12`, 21%.
Same read-out and setting: under `COc1ccc(NC(=O)CC2SC(=Nc3ccccc3C)NC2=O)c([N+](=O)[O-])c1` (stereo not drawn) stands 1%.
As to `COc1cc(O)c2c(c1O)C(=O)c1cc(C)ncc1C2=O`, the growth inhibition was 15%.
Take `CSc1nnc(SC)nn1`: the growth inhibition is 13%.
On the same count and under the same terms, to `COc1cc(/C=C2\CCC/C(=C\c3ccc(O)c(OC)c3)C2=O)ccc1O` belongs 1%.
On the same count and under the same terms, to `CN(C)CCNC(=O)c1cccc2cc([N+](=O)[O-])ccc12` belongs 33%; to `CCC(C)(C)c1ccc(Oc2cccc(C(=O)O)c2)cc1`, 2%.
`CCCCCCSc1ncnc2[nH]ncc12`: the growth inhibition was -2%.
Same read-out and setting: to `CC(=O)Nc1ccc(/C=C/[N+](=O)[O-])cc1` belongs -1%.
Regarding `CCOC(=O)c1[nH]n(-c2ccccc2)c(=O)c1C=NC(=S)C(N)=S`, the growth inhibition was -16%.
On the same count and under the same terms, to `CCCC(O)C1CC(C(C)C)CCC1C` (stereo not drawn) belongs -1%; to `O=[n+]1c2ccccc2n([O-])c2cc(Br)ccc21`, 51%.
Still for that read-out and setting: under `CN(C)CCNC(=O)c1cccc2c1Oc1c(cccc1[N+](=O)[O-])O2` stands 16%; under `Nc1ncc(-c2ccc(Br)cc2)s1`, 2%.
Same read-out and setting: under `Cc1cc2cc3cc(C)c(N)cc3nc2cc1N` stands -28%.
As for `CC12C(=O)OC(=O)C(c3ccccc31)c1ccccc12`, the growth inhibition was -5%.
As to `c1ccc2c(OCC3CO3)cccc2c1` (stereo not drawn), the growth inhibition was 0%.
On the same count and under the same terms, under `CCOC(=N)c1ccc(O)c(OC)c1` stands -2%; under `Nc1cc(N)c(N=Nc2cccc3c(S(=O)(=O)O)cccc23)cc1N=Nc1cc([N+](=O)[O-])ccc1O`, 9%; under `COC(=O)Oc1cc(Cl)c(Cl)cc1Cl`, 1%.
Same read-out and setting: under `O=C(O)C1CC(c2ccccc2)=NN1c1ccccc1` (stereo not drawn) stands -41%; under `COc1cc([C@@H]2c3cc4c(cc3[C@@H](Nc3ccc(NC(=O)c5cc([N+](=O)[O-])cn5C)cc3)[C@H]3COC(=O)[C@H]23)OCO4)cc(OC)c1O`, 14%; under `O=C(O)c1ccccc1/C=N/N=C1c2ccccc2-c2ccccc21`, 0%.
Still for that read-out and setting: to `O=C1CC(=O)c2ccccc21` belongs 1%; to `Nc1ncnc2c1ncn2C1OC(CO)CC1O` (stereo not drawn), 10%.

The record behind these values is PubChem BioAssay (NCI).
